Activity calls are given as the source filed them. No rule for the calls is given here.

The nature of this test: blockers of DNA damage checkpoint Chk1 activation – imaging, HeLa, hydroxyurea, phospho-Chk1 nuclear intensity, primary screen (AID 1187). Also: test concentration not given here. Particulars: hydroxyurea-induced phospho-Chk1 immunofluorescence imaging, higher = more signal.
Consider `CCOC(=O)C[C@H]1[C@H](OC(=O)Cc2ccc3c(c2)OCO3)[C@@H](NC(=O)CC(C)C)c2cc(OCCCO)ccc2N1C(=O)c1ccc2ccccc2n1`, for which the z-score is 0.252 (inactive). The figure for `COc1cc2c(cc1OC)CN(C(=O)[C@@H]1[C@H]3C(=O)O[C@H](c4ccccc4)[C@H](c4ccccc4)N3[C@H](c3ccc(O)cc3)[C@@]13C(=O)Nc1ccc(C#CC4=CCCCC4)cc13)CC2` is 0.407 (inactive). The figure for `CCOC(=O)C1=CCC(c2ccncc2)N(S(=O)(=O)c2ccc(C)cc2)C1` (centres undefined) is 0.104 (inactive).

Turning to `C=CCC(OC(C)=O)[C@@H]1[C@@H](N(Cc2cccc3ccccc23)C(=O)c2ccc(C)cc2)c2cc(OCCCO)ccc2N1C(=O)Cc1ccc2ccccc2c1` (some centres undefined), the z-score was -0.416 (inactive).

Turning to `COc1ccc(NN2C(C(O)c3ccc(F)cc3)C=CC3C(=O)N(C4CCCCC4)C(=O)C32)cc1` (centres undefined), the z-score is 0.0539 (inactive).

On to `CCCCCN1CC=CC23O[C@@H]4/C=C\CCCOC(=O)C4[C@H]2C(=O)N(CCO)[C@@H]3C1=O` (some centres undefined), for which the z-score was 0.205 (inactive). Consider `O=C1NC(=O)C2C1C=CC(C(O)c1ccc(F)cc1)N2Nc1ccc(Cl)cc1Cl` (centres undefined), for which the z-score was 0.116 (inactive). For `COC(=O)[C@@]1(Cc2ccc(F)cc2)[C@H]2c3cc(C(=O)N4CCCC4)n(Cc4ccc(C(F)(F)F)nc4)c3C[C@H]2CN1C(=O)c1ccccc1`, the z-score was 0.554 (inactive).

For `CC[C@@H](O[Si](C#C[Si](C(C)C)(C(C)C)C(C)C)(C(C)C)C(C)C)c1cn([C@H](CO)Cc2ccccc2)nn1`, the z-score is -0.0008 (inactive).

For the compound `[N-]=[N+]=NCc1ccccc1C[C@]1(C(=O)N2CCCCC2)COC(c2ccc(OCCCO)cc2)=N1`, the z-score was -0.928 (inactive). The figure for `C=C(C(=O)CC[C@H](OC(=O)c1ccccc1-c1ccccc1C(=O)O)c1ccc(OCCO)cc1)C(C)C` is -0.326 (inactive). The figure for `COCCOC(=O)N1C(=O)[C@@]2(c3cc(C#CCCO)ccc31)[C@H](c1ccc(O)cc1)N1[C@H](c3ccccc3)[C@H](c3ccccc3)OC(=O)[C@H]1[C@@H]2C(=O)NC[C@H](O)c1ccccc1` is 0.345 (inactive). With `CCCCC(=C=CC[C@@H](O)c1ccccc1OCCO)C[C@@H](O)c1ccccn1`, the z-score was -0.123 (inactive). For `COC(=O)[C@]1(Cc2ccccc2CN=[N+]=[N-])N=C(c2ccc(OCCCO)cc2)O[C@@H]1c1ccccc1N=[N+]=[N-]` the value was -0.543 (inactive). In the case of `O=C1O[C@H](c2ccccc2)[C@H](c2ccccc2)N2[C@H]1[C@@H](C(=O)O)[C@]1(C(=O)Nc3ccccc31)[C@H]2c1ccc(OCCO)cc1`, the z-score is 0.612 (inactive). Consider `CC(C)C[C@@H]1NC(=O)[C@H]2C[C@@H](C(=O)O)[C@@H](c3cccc(OCCO)c3)N2C1=O`, for which the z-score is -0.134 (inactive). As for `O=C1C[C@@](C(=O)NCC(F)(F)F)(c2ccc([N+](=O)[O-])cc2)[C@@H](c2ccc(CO)cc2I)N1CC12CC3CC(CC(C3)C1)C2`, the z-score was -0.245 (inactive).

Regarding `CCCC=C(CCC)[C@@H](NC(=O)c1ccc(C(=O)OC)cc1)c1ccc(C(=O)OC)cc1`, the z-score is -0.745 (inactive). The figure for `CC1(C)OB(/C=C\CC(OC(=O)c2ccncc2)c2ccccc2)OC1(C)C` (centres undefined) is 0.415 (inactive).

The values are drawn from PubChem BioAssay.
